Results reported in the OligoGym collection.

Biological target: CCNA1
Assay: pooled miR-30 sensor sort-seq; sequence = guide strand
Details: shRNA
Further: reference of the scale not given here.

Row | Sequence | sensor-assay potency score (higher = more potent)
1 | TTTTGTGTATGTATCATCGGTG | 0.2
2 | TTTCACTTAATGAATACCCTGT | 1.11
3 | TAATTGCTTGCTGAGGTCGATG | -1.07
4 | TAGAACTTTCAGAAGCAAGTGT | 0.493
5 | TTAGCCAGGTTCTCAGTCCTGA | -0.236
6 | TGATATAGACAAACTCGTCTAC | 0.267
7 | TAACAGTTGTCGTTTTGTGTAT | -0.217
8 | TTGTAAACAACATTAGTTGATC | -0.494
9 | TTTGTGTATGTATCATCGGTGA | -0.746

Biological target: CCNG1
Assay: as above
Details: shRNA

Row | Sequence | sensor-assay potency score (higher = more potent)
10 | TTTGACTTTCCAACACACCTTC | 0.153
11 | TTCTGTTAACTCTACACACTTC | -0.348
12 | TTCATTTTAGACAGGAATCTGT | 0.0756
13 | TTGGCTGACATCTAGACTCCTG | 0.244
14 | TTAACTCTACACACTTCTGTGC | 0.175
15 | TTGACTTTCCAACACACCTTCT | -0.557
16 | TTCAGTTGAGCTTCTAGTCTTT | 0.39
17 | TAGTCTCAAACCACAGACCTTT | -0.816
18 | TTAGCTTTGATTTGAATGCTTC | 0.215
19 | TTTGGATACAAGCTCTTGCCAG | -0.48
20 | TAGTCTTGCAGTCATTCTGAGG | -1.44
21 | TTCAACTTCTGAACATTTGGTT | 0.69
22 | TTAGTCTTGCAGTCATTCTGAG | -0.381
23 | TTCTATTGATTTTACAGCCAAA | -1.32
24 | TTTAGACAGGAATCTGTCCAGT | -0.19
25 | TTGGATACAAGCTCTTGCCAGA | -0.511
26 | TACATTTGTGAAATGTTGCTTT | 0.17
27 | TCTGAAGACATTCTATTCCTTC | -0.269
28 | TTTTAGACAGGAATCTGTCCAG | 0.0176
29 | TAGCATTTCACATTTAGGCTTT | 0.478
30 | TTAGTCTCAAACCACAGACCTT | -1.23
